Active and inactive are the calls of the source. Rule for the calls: active = hit-call score of the fitted dose curve at least 0.9, where 1 is the maximum; inactive = score below 0.9.
Test: ATG_AP_1_CIS: Attagene CIS-FACTORIAL HepG2 Assay for human Activator Protein 1 (AP-1) (AID 2282931)
Conditions: HepG2 Attagene cis-factorial AP-1 reporter mRNA; actives raise or lower the signal
Experimental: ATG_CIS is a cell-based, multiplexed-readout assay that uses HepG2, a human liver cell line, with measurements taken at 24 hours after chemical dosing in a 24-well plate.ATG_AP_1_CIS is one of 52 assay component(s) measured or calculated from the ATG_CIS assay. It is designed to make measurements of mRNA induction, a form of inducible reporter, as detected with fluorescence intensity signals by Reverse transcription polymerase chain reaction (RT-PCR) and Capillary electrophoresis technology.Data from the assay component ATG_AP_1_CIS was analyzed into 1 assay endpoint. This assay endpoint, ATG_AP_1_CIS, was analyzed with bidirectional fitting relative to DMSO as the negative control and baseline of activity. Using a type of inducible reporter, measures of mRNA for gain or loss-of-signal activity can be used to understand the reporter gene at the transcription factor-level as they relate to the gene FOS and JUN. Furthermore, this assay endpoint can be referred to as a primary readout, because this assay has produced multiple assay endpoints where this one serves a reporter gene function. To generalize the intended target to other relatable targets, this assay endpoint is annotated to the dna binding intended target family, where the subfamily is basic leucine zipper.
Human liver HepG2 cells are transiently transfected with multiple reporter transcription units (MRTUs) in 6-well plates using FuGene 6 reagent (Roche; 3 ml FuGene/1 mg DNA). The MRTU constructs are regulated by a cis-regulating element (promoter). […] A major difference between the CIS and TRANS system is that in CIS activities of endogenous TFs are measured, whereas the TRANS assay evaluates changes in activities of exogenous, chimeric NR-Gal4 proteins. […] At the end of 24 hour incubation, total RNA was isolated using TriZol reagent (Invitrogen). The isolated RNA is then reverse-transcribed using oligo(dT) primer and Mo-MLV reverse transcriptase (Invitrogen) with DNAse I (Ambion) treatment for 30 min. The one-tenth of the produced cDNA was amplified by PCR using Taq DNA polymerase (Invitrogen) and two reporter sequence-specific primers. The PCR products were fluorescently labeled by primer extension with 6-arboxyfluorescein (6-FAM) 5'-labeled reporter sequence-specific primer (2 min at 95 C, 20 s at 68 C and 10 min at 72 C) and these products were digested with 5U of HpaI (New England Biolabs) for 2h at 37 C. The fragments were purified using Qiaquick PCR columns (Qiagen), analyzed on an ABI 3130xL genetic analyzer (Applied Biosystems) with peak positions identified by using a set of X-rhodamine (ROX)-labeled MapMarker1000 molecular weight standards (BioVentures). The raw capillary electrophoresis data was processed using Attagraph software (Attagene).

Structure (SMILES)	outcome	AC50
O=C(O)COc1ccc(Cl)cc1	inactive	
N#Cc1ccccc1Cl	inactive	
COCCl	inactive	
CCCCN(CCCCO)N=O	inactive	
O=S(=O)(Oc1ccc(Cl)cc1)c1ccc(Cl)cc1		32.6 µM (active)
Nc1c(Oc2ccccc2)cc(O)c2c1C(=O)c1ccccc1C2=O	inactive	
O=C/C(Cl)=C(/Cl)C(=O)O	inactive	
CN(N=O)c1ccc([N+](=O)[O-])cc1	inactive	
CCC(C)(C#N)N=NC(C)(C#N)CC (stereo not given)	inactive	
C1CN2CCN1CC2	inactive	
O=C(NC(=O)c1c(F)cccc1F)Nc1cc(Cl)c(OC(F)(F)C(F)C(F)(F)F)cc1Cl (stereo not given)		100 µM (active)
O=C(Nc1ccc(Br)cc1)c1cc(Br)cc(Br)c1O	inactive	
NC(=O)c1ccc(N)nc1	inactive	
BrCCCCBr	inactive	
C=CCc1ccccc1O	inactive	
O=[N+]([O-])c1cccc2ccccc12	inactive	
CC(C)(c1ccccc1)c1cc(-n2nc3ccccc3n2)c(O)c(C(C)(C)c2ccccc2)c1	inactive	
O=C(NC(=O)c1c(F)cccc1F)Nc1cc(Cl)c(Oc2ncc(C(F)(F)F)cc2Cl)c(Cl)c1	inactive	
Nc1nc(=S)[nH][nH]1	inactive	
O=S1(=O)OC(c2cc(Br)c(O)c(Br)c2)(c2cc(Br)c(O)c(Br)c2)c2ccccc21	inactive	

Structure (SMILES)	outcome	AC50
O=c1[nH]c(=O)n(Cl)c(=O)n1Cl	inactive	
CC(F)(F)CC(F)(F)F	inactive	
c1csc(-c2ccc(-c3cccs3)s2)c1		8.14 µM (active)
CCOP(=O)(OCC)SCCSCC	inactive	
O=C(NC(=O)c1c(F)cccc1F)Nc1ccc(Cl)cc1	inactive	
CN(N=O)C(N)=O	inactive	
CCOP(=S)(OCC)Oc1ccc(Cl)cc1Cl	inactive	
N#Cc1cccnc1	inactive	
OC(Cc1ccccc1Cl)(Cn1cncn1)C1(Cl)CC1 (stereo not given)	inactive	
C[C@H]1C(=O)O[C@@H]2CCN3CC=C(COC(=O)[C@](C)(O)[C@]1(C)O)[C@H]23	inactive	
O=C(NC(=O)c1c(F)cccc1F)Nc1cc(Cl)c(F)c(Cl)c1F	inactive	
CC(C=O)Cc1ccc2c(c1)OCO2 (stereo not given)	inactive	
CC(C)(C1CCC(O)CC1)C1CCC(O)CC1 (stereo not given)	inactive	
N#CS	inactive	
CC(C)(c1ccc(O)c(-c2ccccc2)c1)c1ccc(O)c(-c2ccccc2)c1	inactive	
O=NN1CCCCCC1	inactive	
Oc1cc(Cl)c(Cl)cc1Cl		25.9 µM (active)
NC(=O)CCl	inactive	
C=CCOC(F)(C(F)(F)F)C(F)(F)F	inactive	
CC(C)[C@H](C(=O)OC(C#N)c1cccc(Oc2ccccc2)c1)c1ccc(OC(F)F)cc1 (stereo not given in full)	inactive	

From PubChem BioAssay (EPA / NIEHS)
